Most compounds without a hit are left out; they make up all but 2.2% or so of the library.
IDH1 R132H inh: blocks human mutant IDH1 R132H enzyme. IDH1-R132H enzyme, NADPH consumption, diaphorase/resazurin fluorescence. Potency, µM (doses to about 76.6 µM), inactives show at the top dose activity change, negative = inhibition, actives largely listed as inhibitors. 0.093% of 390,000 active; further: potency means the concentration at half of the fitted maximal effect; on the % scale 0 is the no-effect control and ±100 the full control effect; nearly all actives have a fitted effect of over 65% in size
Target sequence (O75874 whole entry R132H, stated change not applied): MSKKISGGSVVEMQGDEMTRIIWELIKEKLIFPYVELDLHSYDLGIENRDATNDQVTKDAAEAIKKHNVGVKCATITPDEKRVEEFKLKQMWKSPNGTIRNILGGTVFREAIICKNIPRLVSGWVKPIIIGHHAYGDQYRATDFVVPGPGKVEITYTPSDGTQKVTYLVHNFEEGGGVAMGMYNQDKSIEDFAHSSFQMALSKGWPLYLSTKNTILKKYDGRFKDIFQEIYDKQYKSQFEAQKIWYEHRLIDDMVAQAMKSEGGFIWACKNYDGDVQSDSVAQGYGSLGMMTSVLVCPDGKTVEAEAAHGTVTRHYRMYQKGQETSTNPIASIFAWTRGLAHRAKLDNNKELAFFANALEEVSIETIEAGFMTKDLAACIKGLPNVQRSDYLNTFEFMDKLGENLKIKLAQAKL
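IDH1-R132H (0.5 ug/mL dispensed) in pH 7.5 Tris buffer was preincubated 30 min with compound, then given a substrate mix of 0.016 mM NADPH and 2 mM alpha-KG for 80 min at room temperature; remaining NADPH was read by diaphorase/resazurin fluorescence.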
HepG2 tox-1: kills HepG2 cells in TGF-b inhibitor counter-screen; HepG2 CAGA-GFP viability, ATP luminescence, 18 h; Potency, µM (top dose mostly 46.1 µM), for inactives: at the top dose activity change, negative = cytotoxicity, actives largely listed as cytotoxic; 0.76% of 410,000 active; AID 588856; further: potency means the concentration at half of the fitted maximal effect
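CellTiter-Glo luminescence gave cytotoxicity after 18 hours at 37 degrees C. The cells were HepG2 CAGA-GFP in 1% FBS DMEM, stimulated with 500 pg/mL TGF-beta after compound addition. %Activity was normalised to no-cell wells (complete cell-killing) and DMSO (no toxicity), and curves were fitted and classified.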
TGFb inhibitor: blocks TGF-b signaling; Potency, µM (titrated, usually from 46.1 µM), inactives show at the highest dose activity, negative = inhibition, usual class: inhibitors; HepG2 CAGA-GFP TGF-b/SMAD3 reporter, GFP fluorescence, 18 h; TGF-beta stimulated, 500 pg/mL final; AID 588855; 1.2% of 410,000 active; further: potency means the concentration at half of the fitted maximal effect; on the % scale 0 is the no-effect control and ±100 the full control effect; nearly all actives have a fitted effect of over 65% in size
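HEPG2 CAGA-GFP reporter cells (1000/well, DMEM with 1% FBS) received compounds, then recombinant TGF-beta at 500 pg/mL final for 18 hours at 37 degrees C. Per-cell GFP summed per well was normalised to unstimulated and stimulated DMSO controls before curve fitting.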
LDHA inh: LDHA (human) enzyme inhibition. P00338. activity change, % (values are at about 110 or 230 µM). 0.15% of 480,000 active. AID 1347041. purified LDHA, NADH/diaphorase-resazurin fluorescence; stronger effect = lower value; in the data active means activity change below about -30%; inconclusive means mostly about -25% to -30%;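 further: plate controls were DMSO wells for no effect and wells without enzyme for full effect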
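Remaining NADH was detected by diaphorase (0.133 mg/mL) converting 37 µM resazurin to fluorescent resorufin, read at 0 and 20 minutes. The preceding 5-minute room-temperature reaction used 2 nM LDHA, 0.2 mM sodium pyruvate and 0.06 mM NADH at pH 7.4.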
ATXN viability: reduces viability in counter-screen for ATXN expression inhibitors; S2 cells (HEK-293 line with an ATXN2-luciferase reporter) viability, CellTiter-Fluor protease fluorescence, 24 h; 0.49% of 400,000 active; Potency, µM (series often up to 56.7 µM), actives largely listed as cytotoxic; further: potency means the concentration at half of the fitted maximal effect; nearly all actives have a fitted effect of over 40% in size
ATXN2 expr inh: reduces ATXN2 reporter expression in HEK-293 cells; HEK-293 ATXN2-luciferase reporter, luminescence, 24 h; Potency, µM (top dose mostly 57 µM), for the others: at the highest dose activity change, negative = inhibition, hits mostly inhibitors; 0.72% of 360,000 active; AID 1745845; further: potency means the concentration at half of the fitted maximal effect; on the % scale 0 is the no-effect control and ±100 the full control effect; nearly all actives have a fitted effect of over 55% in size
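qHTS (up to 57 uM final) was run with 24 h compound exposure of reporter cells at 37 °C. Each well was multiplexed: SteadyGlo luminescence measured ATXN2-luciferase expression after a fluorogenic Gly-Phe-AFC viability readout (25 uM final).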
TGFb CAGA inh: TGF-b pathway inhibition, cherry-pick retest. shares compounds with TGFb inhibitor. HepG2 CAGA-GFP TGF-b reporter, GFP fluorescence, 18 h; cells stimulated with TGF-beta, 500 pg/mL. Potency, µM (top dose mostly 46.1 µM), inactives show at the top dose activity, negative = inhibition, actives largely listed as inhibitors. 63% of 1,600 active; further: potency means the concentration at half of the fitted maximal effect; on the % scale 0 is the no-effect control and ±100 the full control effect; nearly all actives have a fitted effect of over 65% in size
HepG2 tox-2: HepG2 cytotoxicity, TGF-b inhibitor counterscreen; shares compounds with TGFb inhibitor; HepG2 CAGA-GFP viability, ATP luminescence, 18 h; cells stimulated with TGF-beta, 500 pg/mL; AID 720535; 27% of 1,600 active; Potency, µM (top dose mostly 46.1 µM), for the others: at the top dose activity, negative = cytotoxicity, hits mostly inhibitors; further: potency means the concentration at half of the fitted maximal effect; on the % scale 0 is the no-effect control and ±100 the full control effect; nearly all actives have a fitted effect of over 70% in size
TGFb CCL64 inh: TGF-b inhibition, CCL64 orthogonal assay; AID 720536; 41% of 1,600 active; shares compounds with TGFb inhibitor; CCL64 CAGA-GFP reporter, TGF-b stimulated, GFP fluorescence, 18 h; Potency, µM (series often up to 46.1 µM), for inactives: top-dose activity, negative = inhibition, usual class: inhibitors; further: potency means the concentration at half of the fitted maximal effect; nearly all actives have a fitted effect of over 65% in size
TGFb COP inh: TGF-b inhibition validated with COP promoter; 3% of 1,600 active; shares compounds with TGFb inhibitor; Potency, µM (top dose mostly 46.1 µM), for inactives: at the highest dose activity, negative = inhibition, most hits filed as inhibitors; HepG2 COP-GFP TGF-b reporter, GFP fluorescence, 18 h; cells stimulated by added recombinant TGF-beta; further: potency means the concentration at half of the fitted maximal effect; nearly all actives have a fitted effect of over 70% in size
An asterisk follows results filed as active; i = inactive; ? = inconclusive; . = no result given. Unless noted, the call rests on the fitted dose curve; in most records, active means well fitted curve in the direction sought with a large enough effect; inconclusive means small, poorly fitted or top-dose-only effect, or another doubt; inactive means no such curve, though single readings can be large; an effect the other way counts as inactive or inconclusive.

SMILES	IDH1 R132H inh	HepG2 tox-1	TGFb inhibitor	LDHA inh	ATXN viability	ATXN2 expr inh	TGFb CAGA inh	HepG2 tox-2	TGFb CCL64 inh	TGFb COP inh
O=C(O)CCn1c(=O)c2cccn2c2cccnc21	.	-2.2%	.	-6.6	.	.	.	.	.	.
O=C(CCC1N=C2c3ccccc3N=C(SCc3cccc(F)c3)N2C1=O)NCc1cccs1 (configuration not stated)	-1.8%	-0.2%	12.9%	-4.3	.	.	.	.	.	.
O=C(CSC1=NNC(c2ccccn2)S1)Nc1ccc(C(F)(F)F)cc1 (configuration not stated)	3.6%	-23.4%	?	-10.5	i	?	-20.2%	-22.1%	?	-0.8%
CC(=O)Oc1ccc(-c2ccc(C(=O)Nc3cccc(S(=O)(=O)N4CCOCC4)c3)cc2)cc1	1.5%	-14.2%	11.2µM*	-9.1	i	-35.1%	20.6µM*	?	?	17.5%
O=C(/C(=N\Nc1ccc([N+](=O)[O-])cc1)Sc1nnnn1-c1ccccc1)c1ccccc1	-0.3%	-40.2%	7.94µM*	-10.1	i	-31.9%	?	23.1µM*	20.6µM*	85.1%
COc1ccc(NC(=O)Cc2ccccc2)cn1	-8.6%	-2.1%	1.9%	2.7	i	-15.7%	.	.	.	.
CCn1c(=O)c2cc(C(=O)N(C)c3ccccc3C)sc2c2ccccc21	.	.	.	2.3	.	.	.	.	.	.
Cc1ccccc1C(=O)c1c[nH]c(C(=O)N2CCN(c3ccccc3F)CC2)c1	0.3%	15.3%	?	-0.4	i	-3.4%	13µM*	-19.0%	?	2.8%
CC(=O)c1ccc(S(=O)(=O)NC2CC2)cc1	-7.1%	4.8%	-3.7%	3.4	i	6.4%	.	.	.	.
CC(Nc1nc(-c2ccc(Cl)cc2)cs1)c1nc2cc(Cl)c(N3CCCCC3)cc2n1CCOCCO (configuration not stated)	-8.0%	-30.0%	20µM*	4.5	?	?	?	?	18.4µM*	70.7%
COc1ccc([N+](=O)[O-])c(OC)c1C(=O)NC(=O)Nc1nc(C)nc(C)n1	2.0%	3.6%	0.9%	-4.9	i	-12.6%	.	.	.	.
Cc1cc2nc(-c3ccc(F)cc3)c(CC(C)(C)C)n2c(C)c1Br	.	-32.7%	10µM*	-3.6	?	-22.0%	?	?	?	-2.7%
CC(=O)N1CCc2nc3ccccc3cc21	-9.9%	12.3%	8.3%	-6.9	i	.	.	.	.	.
